Experimental data published in the supplement of paper PMC3334620.
The full ranking holds about 33,000 sequences; the median of “E-score (-0.5 to 0.5)” is about -0.015, and the highest 2% start at about 0.3. Many of the other results were omitted from the sample, so the highest values are more common in it than they were.

Target: T1, Abf1 (UniProt P14164)
T1 sequence: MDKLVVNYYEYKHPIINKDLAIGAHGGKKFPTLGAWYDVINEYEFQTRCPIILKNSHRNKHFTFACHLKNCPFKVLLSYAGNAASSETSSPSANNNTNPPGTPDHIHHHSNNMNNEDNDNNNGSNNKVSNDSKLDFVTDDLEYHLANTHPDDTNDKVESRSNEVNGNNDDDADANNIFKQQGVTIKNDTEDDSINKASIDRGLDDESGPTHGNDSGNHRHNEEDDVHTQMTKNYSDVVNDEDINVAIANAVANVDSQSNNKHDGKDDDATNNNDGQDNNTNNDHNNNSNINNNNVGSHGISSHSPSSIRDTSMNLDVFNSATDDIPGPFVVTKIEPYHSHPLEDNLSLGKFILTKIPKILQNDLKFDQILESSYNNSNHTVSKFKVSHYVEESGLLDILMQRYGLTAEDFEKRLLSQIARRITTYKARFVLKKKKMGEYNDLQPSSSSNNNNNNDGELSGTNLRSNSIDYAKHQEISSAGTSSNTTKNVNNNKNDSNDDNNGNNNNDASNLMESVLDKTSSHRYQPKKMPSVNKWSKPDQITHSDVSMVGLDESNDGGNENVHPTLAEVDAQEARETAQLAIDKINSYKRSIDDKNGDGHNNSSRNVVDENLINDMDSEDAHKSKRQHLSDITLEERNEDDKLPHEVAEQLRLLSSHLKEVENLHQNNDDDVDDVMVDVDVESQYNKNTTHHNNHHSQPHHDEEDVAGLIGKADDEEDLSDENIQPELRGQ
Assay: PBM E-score (8-mer binding enrichment) (E-score (-0.5 to 0.5)); higher = stronger / more preferred TF binding
Conditions: protein concentration: 200 nM; construct: GST-full length
Summary of the method: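 Each ungapped eight-base word and its reverse complement, pooled, received an E-score from the Universal PBM Analysis Suite. Underlying scans, normalised with masliner, recorded fluorescent anti-GST bound to GST-tagged yeast transcription factors. These were applied at about 100-200 nM to universal all-10-mer Agilent arrays double-stranded by primer extension.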

Sequence	PBM E-score
GAGTGAGA	0.0215
TCACGTCA	0.331
AAGCCACG	0.124
CATCACAA	0.0688
ATATATCA	0.311
GCCGAAAC	-0.0478
CCGTGCGA	0.354
TCTTATCA	0.316
CCGTGCGC	0.218
CGTGTAAC	0.237
TCGTGCAA	0.361
CAATATTG	0.0635
CCGATACC	-0.101
AAGTCCCC	-0.149
TGCAACCA	-0.0685
ACCCGGGT	-0.155
CCCGAGCC	-0.299
ATCGTCAC	0.389
AGGTAGAC	-0.249
CACGATCC	0.0482
CGGCGCCC	-0.143
GTAAACCA	-0.0676
AACGGCGT	0.227
GGTATAAC	0.0343
GCGATACA	0.139

Sequence	PBM E-score
AGGTGATG	0.163
ACTCGAGA	-0.0317
CGCAAAAG	-0.0748
GTAGTCAA	0.106
GATGTCAC	0.395
CTCTATAC	0.116
AAGGACAT	0.0941
ATCGTATC	0.242
CCACCTGA	-0.0561
CTCGTCAC	0.336
ATAGATCA	0.267
ATTATCAC	0.434
ACATTGAA	0.0551
GCGGACGA	0.276
CGGACGAA	0.35
CACGAAAC	0.272
ATACGGTA	0.319
GCCGACGA	0.176
CCCCGGAC	-0.105
CCGTGCAA	0.334
GCCAGCAC	-0.0263
CGAAGGGA	-0.118
AAGTGTTC	-0.0135
CGACACGC	0.0501
AAACCGTA	0.221

Sequence	PBM E-score
ATACGACC	0.239
GCAGTGAC	0.15
GTGACTAA	0.327
TCTCATCA	0.145
CTAGATCA	0.161
AATCCAGT	0.0412
ACAATGAC	0.107
CTAGTGAC	0.316
ATCGTGCA	0.282
AAGTGATT	0.347
CCTTATCA	0.236
CGGATAGA	0.147
AGCACTAA	0.154
CGTCCTAC	-0.0375
CAGGATGA	0.197
GACACGAA	0.172
ATGGGGAA	-0.104
GGTCATTA	0.134
GGACGTGA	0.0158
AGACGACA	0.264
TATATTAA	0.167
CTGATGAA	0.0318
AGACTTCA	-0.0675
ATATCGGG	0.018
AAAAACGT	0.0618

Sequence	PBM E-score
GGTCACGA	0.27
CGTCACGC	0.145
TAGTGAGA	0.0964
GAATACGA	0.253
AACGGACG	0.065
CATTGGTC	-0.0867
GAAGTGAC	0.411
TCCGTGAA	0.238
GCACCGTA	0.0841
CATTCGTA	0.308
CTATCGTC	0.252
CGTACCGA	0.232
ATCATCAG	0.16
AGTGATCA	0.416
CTACGGCA	0.291
CCTCCCAC	-0.188
GGCCGTAA	0.121
CCGATACG	0.121
CTTGTTAA	-0.072
TCCGACGA	0.392
AGATGATG	0.216
CTCCTCCC	-0.201
GTATATCA	0.386
CAGTGAGA	0.0837
CCCCAGGA	-0.301

Sequence	PBM E-score
CGTATGAC	0.334
ACTACGAA	0.205
TACACGAA	0.337
ATCATCGA	0.175
GTTGATGA	0.283
ATCATCAC	0.393
GTTCACTA	0.115
TATCATCA	0.385
CCTCCAGC	-0.322
TTCGTCAA	0.151
CTCGACAA	-0.0758
ACCGTGCG	0.315
ATCGTATG	0.302
CAGCAGGA	-0.0545
GTAATCAC	0.141
CAACGTAA	-0.0145
AAATATTA	0.217
GAGTGAAA	-0.117
CGACGAGA	0.13
CCGCGACG	0.32
CGTACGTA	0.266
ACATCGTG	0.185
CCGTACAG	0.21
AAGTACGA	0.151
CGTCGTAA	0.392

Sequence	PBM E-score
AATCATCT	0.184
TCCCACGA	0.326
CATGATAC	0.236
ACCGTGCT	0.139
CCGCATTC	0.00443
GCGTCGGA	-0.111
GGGACATA	-0.00523
ATTGATAG	-0.0465
CAATCACC	0.0554
AATACTAT	-0.00924
AAGACATA	0.103
CCTACGCC	-0.0667
CACAGTTA	0.164
ATCTGCAG	-0.106
CACGAGAG	0.0678
AATGATGG	0.0838
CGTGCACA	0.196
CGAGCGGC	-4e-05
CACGGTTC	0.154
AGTGACAG	0.292
GGTTTTCA	0.167
AGAGCGTC	0.0295
ACACCGTA	0.0493
ACTGGTCG	-0.0382
CGCATATC	0.239

Sequence	PBM E-score
AATGTGCA	0.0308
CTAAGCGC	-0.121
GTCACTGA	0.253
AACCGTGC	0.306
CCACGCGG	-0.0923
ATACTTGA	-0.0426
CAGGCACC	-0.178
ATTTAAAT	0.189
CGTACTAA	0.329
TTACGTAA	0.196
CGATTGGC	-0.0866
ACGTCACT	0.39
AACGACAT	0.346
CATACGAG	0.171
GCATATGA	0.028
TCGAAAAA	0.157
ATCATACC	0.205
AAGGTCGC	0.0476
ACGAACCC	0.0128
AGTTCGGG	0.0167
GCGTGACC	0.108
CACGGACA	0.162
CTATCAAA	0.121
CACCGTAG	0.0588
GTGATCAA	0.392

Sequence	PBM E-score
ATCCCCGC	-0.211
TCTCGAGA	0.302
ACATTGGG	-0.0776
ATTATACC	0.217
AACACTAG	0.151
CTACACGA	0.247
TATACGGA	0.164
CTGACGAC	0.228
ACGTATGC	0.014
AAATCACG	0.284
TATTGACA	-0.0437
AGTGAGAT	0.147
GCGTGACA	0.369
ACACGACT	0.0619
GCGACCAC	0.134
GGGAGGCA	-0.284
AAGGACCC	-0.134
GCGACTAC	-0.134
CATGACGG	0.0231
GAATATCC	0.0475
CGAGGTGA	0.129
AATATATC	0.139
CATACGCC	-0.00293
AAAGTGAT	0.397
ATCGTAAG	0.108

Sequence	PBM E-score
ATCGTCAG	0.154
AATTACGA	0.186
ATCAGCGA	-0.0614
GATTACAC	0.0768
ACGACGGG	0.304
AATGTCGA	0.146
CGTACGAA	0.447
GCGTGATA	0.353
AAATATCA	0.376
TCAATAGA	-0.172
ATTGACAA	0.0759
AATCGTAA	0.145
GGGCCGTA	0.244
CGTCTTTC	0.0707
CCTACGTC	0.0219
GAAATCAC	0.322
CGTGCGAG	0.137
CACTTTTC	0.192
CCATATCA	0.163
ATACGGAA	0.299
AGTCCACC	-0.0728
AGACGTTG	0.109
ATGCTAAA	0.0969
ATATACCA	0.173
AGATGCCC	-0.144

Sequence	PBM E-score
ACAACCGG	0.0327
GCGTACTA	-0.0501
AATGCTCC	-0.223
GGAATACA	-0.0854
ACCGAGGT	-0.113
AACGGACC	-0.168
GGTGATTA	0.242
ACGCACAT	-0.00733
CTAATGCC	-0.208
AATGATAC	0.288
ATAAGATG	0.201
CTCGTACC	0.184
ACCGCTGC	-0.252
TCCGGCGA	0.069
CGTTACCC	-0.152
TAGAGTGA	0.248
ACCGTATG	0.27
AAATATGT	0.334
AGTACAAG	0.0462
ATTCGTAA	0.203
CATTATCC	0.262
TGAATTCA	0.171
CGTCGTAC	0.399
AATAGTGC	0.0751
AACGTCAT	0.217

Sequence	PBM E-score
ATGATTGA	0.346
GGAAGTGA	0.329
ATGATCAG	0.269
GGTGACAC	0.238
GGAGACTA	-0.107
CAACGTTC	-0.145
CACGACGG	0.356
ATGATCTA	0.297
AATCACTC	0.224
CTCACTCA	0.0709
AATTTCGA	0.00012
GGCCCGTA	0.0104
TACGACGA	0.329
CAATACTG	-0.239
AATATCAT	0.391
TACCAGTA	0.0685
AGTATATA	0.31
ACTGATCT	0.0694
ATAAGTGA	0.3
GTGACAAC	0.375
ACTTACCT	-0.165
ATATCAGC	0.00929
ATGATCAA	0.273
TCCCGAAA	0.0516
AAATAATT	0.212

Sequence	PBM E-score
ATACGGTG	0.297
AATGATGA	0.282
ACTTCGTG	0.0796
CGTACGAC	0.417
GACCGTGC	0.108
CCTGACGA	0.214
AAGCGCCA	-0.247
CATGTCAG	0.0449
ACCTTTAC	-0.0849
GAAATTCA	0.0636
ATTGATGC	0.0481
AGGATCAT	0.0179
GCGAGGAA	-0.0784
AGGGAAGC	-0.197
AAATCACA	0.0176
CGTATAAA	0.417
AAGTGAAA	-0.0619
ACAGGGGC	-0.194
TATGCACA	0.018
CGTGTAAA	0.314
CCGTGTAA	0.217
AGGTAATG	0.0091
ACGTATCG	0.212
GAAATCAA	0.0471
GAATTGGA	-0.016

Sequence	PBM E-score
GAGGGGGC	-0.346
ACACGACA	0.368
ACTTACGA	0.325
CAGTGATC	0.366
ATGACAGA	0.128
AACGGGGC	-0.0372
CGACGATC	0.298
AAACGAAG	0.108
ACGTGACC	0.0122
ACCCGTAA	0.0373
AGTATAAG	0.0186
AATACGAA	0.337
ATATATAC	0.262
AACGACAA	0.308
AGACGATC	0.113
AGCCGTTC	-0.0626
CTGATCAC	0.294
TCGTGGAA	0.336
CCGGGTGA	0.12
GACGACCA	0.286
ATTAACCC	-0.086
CTGTCGCC	-0.202
CTCGTCAG	0.182
TATGCGGA	0.0153
CTTTCGTA	0.376

Sequence	PBM E-score
CTGACACA	-0.208
GACGACAC	0.252
ATACGAAC	0.294
AAAGGGAA	-0.0729
CCCTCTAA	-0.23
ACAGAATC	-0.0766
GCTCGAGA	-0.143
ACCCTACT	-0.231
CAGTGATA	0.377
GTGTACGA	0.337
CAGTGATG	0.255
ATGATAGG	0.116
ATAAACCA	0.0453
CACAAAAG	-0.0552
TGGGATAA	-0.0897
GAGTACGA	0.0499
AGGAGGTG	-0.248
ACTCTTAA	-0.0406
GGTACGTA	0.0572
